Assay results reported in the supplement of paper PMC7156485.
“And” between values parts separate entries of the source, which are not always exact repeats. Identical values can stand only once.

Experiments:
Conditions in all cases: concentration: 10 µM; 24 h
HCC1569 [1] = assay: cell number relative to DMSO (% of DMSO); higher = more cells (less growth inhibition / toxicity)
Summary of the method: (§1)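 In 384-well plates holding 800 HCC1569 or TDF cells per well in RPMI with 10% FBS, compounds were tested at 10 µM for 24 h at 37 °C in triplicate. Fixation used 3.7% formaldehyde. Staining used a rabbit anti-H1.0 antibody with an AlexaFluor 647 secondary, plus DAPI. Each value, H1.0 nuclear intensity or cell number, is a median of replicates shown as percent of the plate control, and HCC1569 values were smoothed for positional effects.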

TDF [2] = assay: as above
Summary of the method: as §1

TDF [3] = assay: H1.0 immunofluorescence intensity relative to DMSO (% of DMSO); higher = stronger H1.0 induction, active = 120 or more
Summary of the method: as §1

HCC1569 [4] = assay: H1.0 immunofluorescence intensity relative to DMSO (% of DMSO); higher = stronger H1.0 induction, active = 140 or more
Summary of the method: as §1
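Throughout, for H1.0 immunofluorescence intensity relative to DMSO: TDF is a line of transformed human dermal fibroblasts of mesenchymal origin.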
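Throughout, for cell number relative to DMSO: TDF denotes transformed human dermal fibroblasts of mesenchymal origin.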

In the case of `Cc1cc2nc3c(=O)[nH]c(=O)nc-3n(C)c2cc1C=O`, the cell number (HCC1569 [1]) is reported as 99.8, the cell number (TDF [2]) is reported as 97.8 and the H1.0 immunofluorescence intensity (TDF [3]) is reported as 91 (inactive). For the same molecule, the H1.0 immunofluorescence intensity (HCC1569 [4]) was 115 (inactive).
`CCCCCCCCCCCCCCCC(O)C(N)CO` (stereo unspecified) [Dihydrosphingosine] was tested, and the cell number (HCC1569 [1]) was 102, the cell number (TDF [2]) was 94.5 and the H1.0 immunofluorescence intensity (TDF [3]) was 98.8 (inactive). For the same molecule, the H1.0 immunofluorescence intensity (HCC1569 [4]) was 106 (inactive).
`N#CCNC(=O)c1ccc(-c2ccnc(Nc3ccc(N4CCOCC4)cc3)n2)cc1` was tested, and the cell number (HCC1569 [1]) was 64.8, the cell number (TDF [2]) was 36.1 and the H1.0 immunofluorescence intensity (TDF [3]) was 132 (active). For the same molecule, the H1.0 immunofluorescence intensity (HCC1569 [4]) was 127 (inactive).
For `COc1cccc(-c2cc(=O)c3ccccc3o2)c1N`, the cell number (HCC1569 [1]) was 99.7 and 100 and 98.4, the cell number (TDF [2]) was 105 and 103 and the H1.0 immunofluorescence intensity (TDF [3]) was 85.6 (inactive) and 92.6 (inactive) and 87.8 (inactive). The H1.0 immunofluorescence intensity (HCC1569 [4]) was 106 (inactive) and 104 (inactive).
`COc1cc(NS(=O)(=O)c2ccc(N)cc2)nc(OC)n1` [Sulfadimethoxine] was tested, and the cell number (HCC1569 [1]) was 103, the cell number (TDF [2]) was 109 and the H1.0 immunofluorescence intensity (TDF [3]) was 96.7 (inactive). The H1.0 immunofluorescence intensity (HCC1569 [4]) was 92.3 (inactive).
For `CC1CCN=C(N)S1.Cl` (racemic), the cell number (HCC1569 [1]) was 98.5, the cell number (TDF [2]) was 103 and the H1.0 immunofluorescence intensity (TDF [3]) was 108 (inactive). For the same molecule, the H1.0 immunofluorescence intensity (HCC1569 [4]) was 100 (inactive).
`Cl.NC(N)=NC(=O)Cc1c(Cl)cccc1Cl` [Guanfacine hydrochloride] was tested, and the cell number (HCC1569 [1]) was 104, the cell number (TDF [2]) was 114 and the H1.0 immunofluorescence intensity (TDF [3]) was 86.8 (inactive). For the same molecule, the H1.0 immunofluorescence intensity (HCC1569 [4]) was 91.5 (inactive).
For `CCCCCCCCCCCC1N[C@H](C(=O)O)CS1` (stereo partly drawn) [(4R)-2-undecyl-1,3-thiazolidine-4-carboxylic acid], the cell number (HCC1569 [1]) was 98.7, the cell number (TDF [2]) was 105 and the H1.0 immunofluorescence intensity (TDF [3]) was 95.5 (inactive). The H1.0 immunofluorescence intensity (HCC1569 [4]) was 96.9 (inactive).
With `Cl.NCCCCC(=O)O` [5-Aminovaleric acid hydrochloride] the cell number (HCC1569 [1]) was 102, the cell number (TDF [2]) was 107 and the H1.0 immunofluorescence intensity (TDF [3]) was 96.1 (inactive). The H1.0 immunofluorescence intensity (HCC1569 [4]) was 91.6 (inactive).
For `C=CCc1ccc(O)c(-c2cc(CC=C)ccc2O)c1` [Magnolol], the cell number (HCC1569 [1]) was 98, the cell number (TDF [2]) was 98.2 and the H1.0 immunofluorescence intensity (TDF [3]) was 91.7 (inactive). The H1.0 immunofluorescence intensity (HCC1569 [4]) was 83 (inactive).
With `CC(C)Nc1cccnc1N1CCN(C(=O)c2cc3cc(NS(C)(=O)=O)ccc3[nH]2)CC1.CS(=O)(=O)O` [Delavirdine mesylate] the cell number (HCC1569 [1]) was 101, the cell number (TDF [2]) was 102 and the H1.0 immunofluorescence intensity (TDF [3]) was 99.1 (inactive). The H1.0 immunofluorescence intensity (HCC1569 [4]) was 110 (inactive).
With `CC1=c2[nH]c3c(c2CCN1)C=CC(=O)C=3.Cl.O.O` the cell number (HCC1569 [1]) was 98.2, the cell number (TDF [2]) was 89 and the H1.0 immunofluorescence intensity (TDF [3]) was 97.7 (inactive). The H1.0 immunofluorescence intensity (HCC1569 [4]) was 144 (active).
`OC1CCN2Cc3ccccc3N=C12` (stereo unspecified) [Vasicine] was tested, and the cell number (HCC1569 [1]) was 102, the cell number (TDF [2]) was 105 and the H1.0 immunofluorescence intensity (TDF [3]) was 98.7 (inactive). For the same molecule, the H1.0 immunofluorescence intensity (HCC1569 [4]) was 89.7 (inactive).
In the case of `NC(Cc1ccc(O)c(O)c1)C(=O)O` (stereo unspecified) [Levodopa], the cell number (HCC1569 [1]) is reported as 96.9, the cell number (TDF [2]) is reported as 102 and the H1.0 immunofluorescence intensity (TDF [3]) is reported as 93.3 (inactive). For the same molecule, the H1.0 immunofluorescence intensity (HCC1569 [4]) was 96.9 (inactive).
`Cl.NCCc1ccc(O)c(O)c1` [Dopamine hydrochloride] was tested, and the cell number (HCC1569 [1]) was 106, the cell number (TDF [2]) was 100 and the H1.0 immunofluorescence intensity (TDF [3]) was 93.5 (inactive). For the same molecule, the H1.0 immunofluorescence intensity (HCC1569 [4]) was 89.7 (inactive).
For `Clc1ccc(C(Cn2ccnc2)OCc2ccsc2Cl)c(Cl)c1` (stereo unspecified) [Tioconazole], the cell number (HCC1569 [1]) was 102, the cell number (TDF [2]) was 94.9 and the H1.0 immunofluorescence intensity (TDF [3]) was 103 (inactive). The H1.0 immunofluorescence intensity (HCC1569 [4]) was 113 (inactive).
For `NC(=O)N1c2ccccc2CC(=O)c2ccccc21` [Oxcarbazepine], the cell number (HCC1569 [1]) was 103, the cell number (TDF [2]) was 108 and the H1.0 immunofluorescence intensity (TDF [3]) was 93.7 (inactive). The H1.0 immunofluorescence intensity (HCC1569 [4]) was 110 (inactive).
For `CC(C)NNC(=O)c1ccncc1` [Iproniazid], the cell number (HCC1569 [1]) was 104, the cell number (TDF [2]) was 103 and the H1.0 immunofluorescence intensity (TDF [3]) was 100 (inactive). The H1.0 immunofluorescence intensity (HCC1569 [4]) was 112 (inactive).
For `COc1ccc2nc(S(=O)Cc3ncc(C)c(OC)c3C)[nH]c2c1` (stereo unspecified) [Omeprazole], the cell number (HCC1569 [1]) was 100, the cell number (TDF [2]) was 102 and the H1.0 immunofluorescence intensity (TDF [3]) was 95.5 (inactive). The H1.0 immunofluorescence intensity (HCC1569 [4]) was 111 (inactive).
In the case of `CC(C)C1CCC(C(=O)NC(Cc2ccccc2)C(=O)O)CC1` (stereo unspecified) [Nateglinide], the cell number (HCC1569 [1]) is reported as 105, the cell number (TDF [2]) is reported as 112 and the H1.0 immunofluorescence intensity (TDF [3]) is reported as 96.1 (inactive). The H1.0 immunofluorescence intensity (HCC1569 [4]) was 102 (inactive).
In the case of `Cc1ccc(C(=CCN2CCCC2)c2ccccn2)cc1.Cl` [Triprolidine hydrochloride], the cell number (HCC1569 [1]) is reported as 106, the cell number (TDF [2]) is reported as 105 and the H1.0 immunofluorescence intensity (TDF [3]) is reported as 97.5 (inactive). For the same molecule, the H1.0 immunofluorescence intensity (HCC1569 [4]) was 90 (inactive).
With `CCn1c(=O)c2[nH]c(-c3ccccc3)nc2n(CC)c1=O` [1,3-Diethyl-8-phenylxanthine] the cell number (HCC1569 [1]) was 98.9, the cell number (TDF [2]) was 103 and the H1.0 immunofluorescence intensity (TDF [3]) was 90.7 (inactive). For the same molecule, the H1.0 immunofluorescence intensity (HCC1569 [4]) was 87.1 (inactive).
`O=[N+]([O-])c1ccc(CSc2ncnc3c2ncn3C2OC(CO)C(O)C2O)cc1` (stereo not drawn) [S-(4-Nitrobenzyl)-6-thioinosine] was tested, and the cell number (HCC1569 [1]) was 99, the cell number (TDF [2]) was 111 and the H1.0 immunofluorescence intensity (TDF [3]) was 92.2 (inactive). The H1.0 immunofluorescence intensity (HCC1569 [4]) was 80.6 (inactive).
For `COCc1nc2c([nH]1)c(=O)n(C)c(=O)n2CC(C)C` [8-Methoxymethyl-3-isobutyl-1-methylxanthine], the cell number (HCC1569 [1]) was 104, the cell number (TDF [2]) was 110 and the H1.0 immunofluorescence intensity (TDF [3]) was 92.4 (inactive). For the same molecule, the H1.0 immunofluorescence intensity (HCC1569 [4]) was 93.2 (inactive).
